TDP1 cell noCPT: qHTS for Inhibitors of human tyrosyl-DNA phosphodiesterase 1 (TDP1): qHTS in cells in absence of CPT; DT40 Tdp1-/- hTDP1 cells, no CPT, ATP luminescence, 48 h; Potency, µM (titrated, usually from 46.2 µM), for the others: at the highest dose activity change, negative = growth inhibition, usual class: inhibitors; hit rate 15% among 420,000; AID 686978, 2013; further: potency means the concentration at half of the fitted maximal effect; on the % scale 0 is the no-effect control and ±100 the full control effect; nearly all actives have a fitted effect of over 55% in size
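Luminescent ATP content (CellTiter-Glo) served as the growth readout. Knockout chicken DT40 cells expressing human TDP1 were exposed to compounds without camptothecin for a minimum 48 hr at 37 °C.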
MCF10A rerep: DNA re-replication induction in MCF 10a cells. hit rate 2.9% among 350,000. Potency, µM (series often up to 46.1 µM), for the others: top-dose activity, positive = re-replication, most hits filed as activators. MCF 10A DNA re-replication, Hoechst nuclear intensity, 48 h; further: potency means the concentration at half of the fitted maximal effect; % of control where 0% means no effect; nearly all actives have a fitted effect of over 50% in size
DT40 TDP1 CPT: DT40-hTDP1 cell growth loss with CPT | AID 686979 | hit rate 12% among 420,000 | chicken DT40 Tdp1-/-;hTDP1 cells + 20 nM CPT, ATP luminescence, 48 h | Potency, µM (top dose mostly 46.2 µM), for the others: top-dose activity change, negative = growth inhibition, actives largely listed as inhibitors; further: potency means the concentration at half of the fitted maximal effect; on the % scale 0 is the no-effect control and ±100 the full control effect; nearly all actives have a fitted effect of over 55% in size
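Chicken DT40 Tdp1-/- cells stably complemented with human TDP1 were seeded at 400 cells/well in medium containing 20 nM camptothecin, exposed to pin-transferred compounds, and grown at 37 °C for at least 48 hr. Viability was read as ATP luminescence.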
Chronic BCR inh: blocks chronic active B-cell receptor signaling | ABC-DLBCL IkBa-CBG/CBR reporter, luminescence ratio, 4 h | Potency, µM (top dose mostly 46.1 µM), for inactives: at the top dose activity change, negative = inhibition, hits mostly inhibitors | hit rate 0.05% among 340,000; active means well fitted inhibition curve with a large enough effect in the signal ratio, with a control signal flat, not every such curve was filed as active; inconclusive means small, poorly fitted or top-dose-only effect, or effect the other way, or a change in a side signal; the % refers to the signal ratio;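 further: potency means the concentration at half of the fitted maximal effect; plate controls were basal doxycycline-induced cells for no effect and cells given 10 µM MG132 for full effect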
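TMD8 human ABC-DLBCL cells with doxycycline-inducible IκBα–green luciferase fusion and unfused red luciferase, in 0.5% FBS medium; compounds up to 46 uM, 4 h at 37C. Green/red luminescence ratio, filter-overlap corrected, fitted to concentration-response curves.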
IL1B secr inh: blocks inflammasome-driven IL-1 beta release. THP-1 LPS/ATP IL-1B secretion, AlphaLISA, 16 h; active compounds read low. activity change, % at 57.5 µM. hit rate 4.7% among 360,000; in the data active means activity change below about -50%; inconclusive means mostly about -30% to -49%; further: on the % scale 0 is the no-effect control and ±100 the full control effect
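Secreted IL-1B measured by AlphaLISA bead assay after 16 h compound exposure of THP-1 cells; compounds (final up to 57.5 uM) added 1 h before LPS (250 ng/mL) and ATP (1.25 mM) stimulation; lower signal means less secretion.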
SW480 rereplic: induces DNA re-replication in SW480 colon adenocarcinoma cells | SW480 DNA re-replication, Hoechst DNA content imaging, 48 h | Potency, µM (doses to about 46.1 µM), inactives show at the top dose re-replication activation, most hits filed as activators | hit rate 1.8% among 340,000; further: potency means the concentration at half of the fitted maximal effect; % of control where 0% means no effect; nearly all actives have a fitted effect of over 55% in size
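SW480 cells exposed to compounds for 48 hr at 37 C, 5% CO2, then Hoechst-stained 40 min. Nuclear DNA content imaged by fluorescence scanning (405 nm excitation, 500-530 nm emission); re-replication scored as increased high-intensity nuclei.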
Numbers without * were called inactive; ? = inconclusive; · = no result given; [ ] = another dose, or the depositor's remark. In the library only some 19% were active in any assay of this set; here they are far more common. Unless noted, the call rests on the fitted dose curve; in most records, active means well fitted curve in the direction sought with a large enough effect; inconclusive means small, poorly fitted or top-dose-only effect, or another doubt; inactive means no such curve, though single readings can be large; an effect the other way counts as inactive or inconclusive.

SMILES	TDP1 cell noCPT	MCF10A rerep	DT40 TDP1 CPT	Chronic BCR inh	IL1B secr inh	SW480 rereplic
O=C(CCCCCn1c(=O)c2sccc2n(CC(=O)Nc2cccc(Cl)c2)c1=O)NCc1ccc2c(c1)OCO2	15µM*	·	?	·	·	·
COc1ccc(NC(=O)C(C)n2c(C)c3cnn(-c4ccccc4)c(=O)c3c2C)cc1Cl (centres undefined)	18µM*	·	23µM*	·	·	·
CN1CCN(c2ncc3nc(-c4cn(C)c5ccccc45)c(=O)n(C[C@H]4CCCO4)c3n2)CC1	?	·	21µM*	·	·	·
O=C(Cc1cccs1)N1CCN=C1SCc1ccc(Br)cc1	?	?	?	-12%	-102*	2%
COc1ccc(OC)c(NC(=O)Cc2coc3ccc4ccccc4c23)c1	13µM*	4%	?	-11%	32	-3%[9.22 µM]
COc1ccccc1C(=O)Nc1ccc2c(c1)n(C)c(=O)n2C	-3%	19%	1%	?	?	-17%
COC(=O)c1sc(NC(=O)c2ccco2)c(C#N)c1C	3%	0%	-18%	5%	3	?
Cc1nc2c(C)cccc2c2c1CCN2c1ccccc1F	21µM*	?	15µM*	0%	-76*	-1%
NC(=O)c1ccc(NC(=O)COC(=O)c2cc3ccccc3cc2O)cc1	1%	0%	1%	-5%	52	3%
COc1cc(C2=NOC(C(=O)NCc3ccco3)C2)cc(OC)c1OC (centres undefined)	3.3µM*	?	4.1µM*	?	38	?
CC(=O)N1CCCc2cc(S(=O)(=O)N3CCCC(C(=O)NCc4ccccc4Cl)C3)ccc21 (centres undefined)	26µM*	-10%	21µM*	0%	-15	-3%
O=C(NCC(c1cccnc1)N1CCc2ccccc2C1)C(=O)Nc1ccc(F)cc1F (centres undefined)	18µM*	·	15µM*	·	·	·
O=C(NCc1cccc(C(F)(F)F)c1)C1CC(c2c(Cl)cccc2Cl)=NO1 (centres undefined)	16µM*	?	16µM*	-17%	15	?
COC(=O)c1ccc(CNC(=O)Cn2cnc3c(SC)nc(N)nc32)cc1	?	?	23µM*	1%	43	-10%
Cc1ccc(C)c(-n2ccnc2SCC(=O)Nc2cccc(S(=O)(=O)NC3=NCCC3)c2)c1	-17%	-1%	-18%	4%	5	-46%
COc1ccc(NC(=O)c2nc3ccccc3s2)cc1	-21%	0%	25%	?	-25	-691%
O=Cc1cn(CC(=O)Nc2ccc3c(c2)OCO3)c2ccccc12	16µM*	5%	?	-5%	11	-4%
O=C(NCCNC(=O)Oc1cccc2ccccc12)Oc1cccc2ccccc12	?	-1%	?	·	30	0%
CCOC(=O)C1=CCN(S(=O)(=O)c2ccccc2Br)C1c1cccc(F)c1 (centres undefined)	?	·	?	·	15	·
CN(Cc1ccccc1)c1c([N+](=O)[O-])c(=O)n(C)c2ccccc12	15µM*	5%	?	12%	35	-9%
COc1ccc(-c2noc(Cc3ccc(Cl)cc3)n2)cc1OC	?	8%	10µM*	?	-28	0%
COc1ccccc1CN1C(=O)C(C)ON=C1c1ccccc1F (centres undefined)	?	·	-24%	·	21	·
C=CCN(CC=C)C(=S)NC(=O)c1ccc(OC)c(Br)c1	5.8µM*	1%	12µM*	-1%	12	13%
COc1ccc(-c2cc(C(=O)Nc3c(C)nn(Cc4ccc(Cl)cc4)c3C)no2)cc1	?	16µM*	-30%	?	38	?
COc1ccc(C)c2sc(N(Cc3cccnc3)C(C)=O)nc12	-45%	·	?	-17%	·	·
COc1ccc(C(=O)NCCCN2CCOCC2)cc1	-2%	9%	6%	-2%	-7	-1%
O=C(NC1CCN(Cc2ccccc2)C1)c1cccc(S(=O)(=O)N2CCOCC2)c1 (centres undefined)	-20%	4%	-33%	-1%	-2	0%
Cc1nnc(-c2cccc(Br)c2)c2cn(-c3ccccc3)nc12	?	?	23µM*	?	?	-3%
